# Data as given in PubChem BioAssay AID1159580 (chemical genetic matrix, 2015).
# In all, about 5,500 compounds went through this assay and about 2,000 (36%) were called active. Another 18% or so got no clear call; they are omitted. This is one part of the list. Values without a mark were called inactive. Cut-off read from the data, not from the text of the source: active = normalized growth mostly below about 0.91 (no sharp cut-off); inconclusive = no clear call, values can overlap the other calls; inactive = mostly above about 0.92.
# Assay: chemical genetic growth profiling, strain panel (AID 1159580);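 note: tested at 20 µM; growth read once vehicle control cultures reached saturation at 30 °C; 1 = growth at the plate median or of vehicle wells; lower values mean less growth of the strain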
# Settings: growth OD
smiles,measurement,setting,value
Fc1ccc(C(c2ccccc2)(c2ccccc2F)n2ccnc2)cc1 (stereo unspecified),normalized growth,"S. cerevisiae deletion strains, locus YAL013W, strain DEP1, active compounds read low",0.0872 (active)
same,normalized growth,"S. cerevisiae deletion strains, locus YBR021W, strain FUR4, active compounds read low",0.19 (active)
same,normalized growth,"S. cerevisiae deletion strains, locus YBR229C, strain ROT2, active compounds read low",0.0785 (active)
same,normalized growth,"S. cerevisiae deletion strains, locus YCL029C, strain bik1, active compounds read low",0.0815 (active)
same,normalized growth,"S. cerevisiae deletion strains, locus YDL035C, strain GPR1, active compounds read low",0.0631 (active)
same,normalized growth,"S. cerevisiae deletion strains, locus YDL074C, strain BRE1, active compounds read low",0.147 (active)
same,normalized growth,"S. cerevisiae deletion strains, locus YDL101C, strain DUN1, active compounds read low",0.0698 (active)
same,normalized growth,"S. cerevisiae deletion strains, locus YDL134C, strain PPH21, active compounds read low",0.0588 (active)
same,normalized growth,"S. cerevisiae deletion strains, locus YDL185W, strain tfp1, active compounds read low",0.0581 (active)
same,normalized growth,"S. cerevisiae deletion strains, locus YDL192W, strain arf1, active compounds read low",0.0867 (active)
same,normalized growth,"S. cerevisiae deletion strains, locus YDR101C, strain arx1, active compounds read low",0.0775 (active)
same,normalized growth,"S. cerevisiae deletion strains, locus YDR150W, strain NUM1, active compounds read low",0.0798 (active)
same,normalized growth,"S. cerevisiae deletion strains, locus YDR162C, strain NBP2, active compounds read low",0.0536 (active)
same,normalized growth,"S. cerevisiae deletion strains, locus YDR318W, strain mcm21, active compounds read low",0.082 (active)
same,normalized growth,"S. cerevisiae deletion strains, locus YDR388W, active compounds read low",0.0787 (active)
same,normalized growth,"S. cerevisiae deletion strains, locus YDR502C, strain sam2, active compounds read low",0.079 (active)
same,normalized growth,"S. cerevisiae deletion strains, locus YEL061C, strain CIN8, active compounds read low",0.063 (active)
same,normalized growth,"S. cerevisiae deletion strains, locus YER110C, active compounds read low",0.112 (active)
same,normalized growth,"S. cerevisiae deletion strains, locus YER155C, strain BEM2, active compounds read low",0.097 (active)
same,normalized growth,"S. cerevisiae deletion strains, locus YER167W, strain BCK2, active compounds read low",0.0563 (active)
same,normalized growth,"S. cerevisiae deletion strains, locus YGL078C, strain dbp3, active compounds read low",0.111 (active)
same,normalized growth,"S. cerevisiae deletion strains, locus YGL086W, strain mad1, active compounds read low",0.0673 (active)
same,normalized growth,"S. cerevisiae deletion strains, locus YGL248W, strain PDE1, active compounds read low",0.0531 (active)
same,normalized growth,"S. cerevisiae deletion strains, locus YGR078C, strain PAC10, active compounds read low",0.0703 (active)
same,normalized growth,"S. cerevisiae deletion strains, locus YGR135W, strain pre9, active compounds read low",0.0937 (active)
same,normalized growth,"S. cerevisiae deletion strains, locus YGR229C, strain SMI1, active compounds read low",0.0699 (active)
same,normalized growth,"S. cerevisiae deletion strains, locus YGR252W, strain gcn5, active compounds read low",0.179 (active)
same,normalized growth,"S. cerevisiae deletion strains, locus YHR030C, strain SLT2, active compounds read low",0.0565 (active)
same,normalized growth,"S. cerevisiae deletion strains, locus YHR079C, strain IRE1 (second series), active compounds read low",0.0811 (active)
same,normalized growth,"S. cerevisiae deletion strains, locus YHR094C, strain hxt1, active compounds read low",0.0819 (active)
same,normalized growth,"S. cerevisiae deletion strains, locus YHR129C, strain ARP1, active compounds read low",0.0647 (active)
same,normalized growth,"S. cerevisiae deletion strains, locus YHR200W, strain rpn10, active compounds read low",0.101 (active)
same,normalized growth,"S. cerevisiae deletion strains, locus YIL066C, strain RNR3, active compounds read low",0.054 (active)
same,normalized growth,"S. cerevisiae deletion strains, locus YIL073C, strain SPO22, active compounds read low",0.128 (active)
same,normalized growth,"S. cerevisiae deletion strains, locus YIL125W, strain kgd1, active compounds read low",0.14 (active)
same,normalized growth,"S. cerevisiae deletion strains, locus YIR030C, strain dcg1, active compounds read low",0.0795 (active)
same,normalized growth,"S. cerevisiae deletion strains, locus YJL095W, strain BCK1, active compounds read low",0.0549 (active)
same,normalized growth,"S. cerevisiae deletion strains, locus YJL134W, strain LCB3, active compounds read low",0.0651 (active)
same,normalized growth,"S. cerevisiae deletion strains, locus YJL168C, strain set2, active compounds read low",0.0832 (active)
same,normalized growth,"S. cerevisiae deletion strains, locus YJL187C, strain SWE1 (second series), active compounds read low",0.0603 (active)
same,normalized growth,"S. cerevisiae deletion strains, locus YJR043C, strain POL32, active compounds read low",0.0763 (active)
same,normalized growth,"S. cerevisiae deletion strains, locus YJR075W, strain HOC1, active compounds read low",0.0813 (active)
same,normalized growth,"S. cerevisiae deletion strains, locus YKL009W, strain mrt4, active compounds read low",0.4 (active)
same,normalized growth,"S. cerevisiae deletion strains, locus YKL068W, active compounds read low",0.178 (active)
same,normalized growth,"S. cerevisiae deletion strains, locus YKL085W, strain MDH1 (second series), active compounds read low",0.126 (active)
same,normalized growth,"S. cerevisiae deletion strains, locus YKL085W, strain MDH1, active compounds read low",0.126 (active)
same,normalized growth,"S. cerevisiae deletion strains, locus YKL190W, strain CNB1, active compounds read low",0.0509 (active)
same,normalized growth,"S. cerevisiae deletion strains, locus YKR001C, strain vps1, active compounds read low",0.0897 (active)
same,normalized growth,"S. cerevisiae deletion strains, locus YLR039C, strain RIC1, active compounds read low",0.191 (active)
same,normalized growth,"S. cerevisiae deletion strains, locus YLR058C, strain SHM2, active compounds read low",0.0587 (active)
same,normalized growth,"S. cerevisiae deletion strains, locus YLR102C, strain apc9, active compounds read low",0.0876 (active)
same,normalized growth,"S. cerevisiae deletion strains, locus YLR262C, strain YPT6, active compounds read low",0.23 (active)
same,normalized growth,"S. cerevisiae deletion strains, locus YLR268W, strain sec22, active compounds read low",0.0794 (active)
same,normalized growth,"S. cerevisiae deletion strains, locus YLR330W, strain CHS5, active compounds read low",0.0657 (active)
same,normalized growth,"S. cerevisiae deletion strains, locus YLR342W, strain FKS1 (second series), active compounds read low",0.0856 (active)
same,normalized growth,"S. cerevisiae deletion strains, locus YLR371W, strain rom2, active compounds read low",0.0813 (active)
same,normalized growth,"S. cerevisiae deletion strains, locus YLR418C, strain cdc73, active compounds read low",0.127 (active)
same,normalized growth,"S. cerevisiae deletion strains, locus YML016C, strain PPZ1, active compounds read low",0.0591 (active)
same,normalized growth,"S. cerevisiae deletion strains, locus YML032C, strain rad52, active compounds read low",0.104 (active)
same,normalized growth,"S. cerevisiae deletion strains, locus YML124C, strain tub3, active compounds read low",0.0796 (active)
same,normalized growth,"S. cerevisiae deletion strains, locus YMR078C, strain ctf18, active compounds read low",0.101 (active)
same,normalized growth,"S. cerevisiae deletion strains, locus YMR223W, strain ubp8, active compounds read low",0.0885 (active)
same,normalized growth,"S. cerevisiae deletion strains, locus YMR263W, strain SAP30, active compounds read low",0.108 (active)
same,normalized growth,"S. cerevisiae deletion strains, locus YMR307W, strain GAS1, active compounds read low",0.129 (active)
same,normalized growth,"S. cerevisiae deletion strains, locus YNL067W, strain RPL9B, active compounds read low",0.0623 (active)
same,normalized growth,"S. cerevisiae deletion strains, locus YNL128W, strain TEP1, active compounds read low",0.0794 (active)
same,normalized growth,"S. cerevisiae deletion strains, locus YNL153C, strain GIM3, active compounds read low",0.0592 (active)
same,normalized growth,"S. cerevisiae deletion strains, locus YNL233W, strain BNI4, active compounds read low",0.0673 (active)
same,normalized growth,"S. cerevisiae deletion strains, locus YNL250W, strain rad50, active compounds read low",0.133 (active)
same,normalized growth,"S. cerevisiae deletion strains, locus YNL271C, strain bni1, active compounds read low",0.114 (active)
same,normalized growth,"S. cerevisiae deletion strains, locus YNL298W, strain CLA4, active compounds read low",0.0847 (active)
same,normalized growth,"S. cerevisiae deletion strains, locus YNL307C, strain MCK1, active compounds read low",0.0726 (active)
same,normalized growth,"S. cerevisiae deletion strains, locus YNL322C, strain KRE1, active compounds read low",0.0639 (active)
same,normalized growth,"S. cerevisiae deletion strains, locus YNR052C, strain pop2, active compounds read low",0.0915 (active)
same,normalized growth,"S. cerevisiae deletion strains, locus YOL006C, strain TOP1, active compounds read low",0.104 (active)
same,normalized growth,"S. cerevisiae deletion strains, locus YOL012C, strain htz1",0.208
same,normalized growth,"S. cerevisiae deletion strains, locus YOL147C, strain pex11, active compounds read low",0.0687 (active)
same,normalized growth,"S. cerevisiae deletion strains, locus YOR061W, strain CKA2, active compounds read low",0.077 (active)
same,normalized growth,"S. cerevisiae deletion strains, locus YOR069W, strain VPS5, active compounds read low",0.0662 (active)
same,normalized growth,"S. cerevisiae deletion strains, locus YOR136W, strain idh2, active compounds read low",0.0938 (active)
same,normalized growth,"S. cerevisiae deletion strains, locus YOR144C, strain elg1, active compounds read low",0.076 (active)
same,normalized growth,"S. cerevisiae deletion strains, locus YOR184W, strain ser1, active compounds read low",0.094 (active)
same,normalized growth,"S. cerevisiae deletion strains, locus YOR316C, strain cot1, active compounds read low",0.0765 (active)
same,normalized growth,"S. cerevisiae deletion strains, locus YPL055C, strain LGE1, active compounds read low",0.0913 (active)
same,normalized growth,"S. cerevisiae deletion strains, locus YPL241C, strain CIN2, active compounds read low",0.0643 (active)
same,normalized growth,"S. cerevisiae deletion strains, locus YPR119W, strain clb2, active compounds read low",0.0897 (active)
same,normalized growth,"S. cerevisiae deletion strains, locus YPR141C, strain kar3, active compounds read low",0.24 (active)
same,normalized growth,"S. cerevisiae deletion strains, locus YPR163C, strain tif3, active compounds read low",0.0819 (active)
same,normalized growth,"S. cerevisiae deletion strains, locus YPR167C, strain met16, active compounds read low",0.0807 (active)
same,normalized growth,"S. cerevisiae deletion strains, strain wtn01, active compounds read low",0.1 (active)
same,normalized growth,"S. cerevisiae strains, strain wild type, active compounds read low",0.0558 (active)
